The structures appear in SMILES notation. Inconclusive results are not listed. The source made the active and inactive calls. The call rests on the fitted dose curve; in most records, active means well fitted cell-killing curve with a large enough effect; inconclusive means small, poorly fitted or top-dose-only effect, or effect the other way; inactive means no such curve, though single readings can be large or run the other way.

These results are taken from PubChem BioAssay (NCATS).
On the % scale 0 is the no-effect control and ±100 the full control effect.

This experiment can be described thus: qHTS assay to identify small molecule inhibitors of chordoma cells - UCH-1 (AID 1259355). Further: nearly all actives have a fitted effect of over 55% in size. Particulars: UCH-1 chordoma viability, CellTiter-Glo, 48 h, combination, with auranofin plus four topoisomerase inhibitors; series mostly up to 46.1 µM; activity, negative = inhibition: at the top concentration. An outline of the steps:
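Luminescent ATP read-out (CellTiter-Glo, 30min at room temperature) measured viability of UCH-1 cells exposed for 48hr to test drugs at 15 concentrations, co-dosed with a five-agent combination of auranofin, camptothecin, doxorubicin, rubitecan and topotecan.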
Turning to `CC(=O)Oc1cccc(O)c1`, the “activity, negative = inhibition” value was -0.347% (inactive). Next, `CC(=O)N(CC(O)CN(C(C)=O)c1c(I)c(C(=O)NCC(O)CO)c(I)c(C(=O)NCC(O)CO)c1I)c1c(I)c(C(=O)NCC(O)CO)c(I)c(C(=O)NCC(O)CO)c1I` (stereo unspecified): -27.1% [at 20.6 µM] (inactive); `CO[C@@]1(NC(=O)C(C(=O)O)c2ccc(O)cc2)C(=O)N2C(C(=O)O)=C(CSc3nnnn3C)CO[C@@H]21` (stereo partly specified): -18.9% [at 20.6 µM] (inactive).

Turning to `COc1ccc2cc(CCC(C)=O)ccc2c1`, the “activity, negative = inhibition” value was -0.0266% [at 20.6 µM] (inactive). Under `CCCCCC(C)N` (stereo unspecified) stands -7.89% (inactive). Next, `NS(=O)(=O)c1cc(-c2nn[nH]n2)c(NCc2cccs2)cc1Cl`: 0.0516% (inactive). For `NC(=O)CCCCC1CCSS1` (stereo unspecified), the “activity, negative = inhibition” value was 17.2% (inactive).

Turning to `Cc1ccsc1/C=C/C1=NCCCN1C`, the “activity, negative = inhibition” value is -6.91% [at 20.6 µM] (inactive). Take `NC(=O)CC[C@@H](N)C(=O)O`: the “activity, negative = inhibition” value was -7.94% (inactive). Under `O=C(Cn1ccnc1[N+](=O)[O-])NCCO` stands -5.14% (inactive). Under `O=c1[nH]cnc2nc[nH]c12` stands -22.3% (inactive). With `CC(=O)NS(=O)(=O)c1ccc(N)cc1`, the “activity, negative = inhibition” value is -20.8% (inactive). Next, `O=C(O)CNC(=O)c1ccccc1I`: -12.4% (inactive); `CC(N)CCCC(C)(C)O` (stereo unspecified): 17.1% (inactive); `CC1CCN(CCCC(=O)c2ccc(F)cc2)CC1`: -7.6% (inactive). Next, `CC(C)c1cc2c(cc1S(=O)(=O)O)[C@@]1(C)CCC[C@@](C)(C(=O)O)[C@@H]1CC2`: 2.7% (inactive); `NNc1nnc(NN)c2ccccc12`: -7.02% (inactive).

With `Cc1ccccc1N=Nc1ccc(N=Nc2c(O)ccc3ccccc23)c(C)c1`, the “activity, negative = inhibition” value is 0.357% (inactive). `CC(=O)Oc1cccc(C)c1`: the “activity, negative = inhibition” value is -11.3% (inactive). Next, `CN1CCCN=C1COC(=O)C(O)(c1ccccc1)C1CCCCC1` (stereo unspecified): -8.97% (inactive). Under `COc1ccc(-c2cc(=O)c3c(O)cc(O[C@@H]4O[C@H](CO[C@@H]5O[C@@H](C)[C@H](O)[C@@H](O)[C@H]5O)[C@@H](O)[C@H](O)[C@H]4O)cc3o2)cc1O` stands -8.47% (inactive).
